Records with an inconclusive call do not appear. Values without a mark were called inactive. Active and inactive are the calls of the source. The call rests on the fitted dose curve; in most records, active means well fitted curve in the direction sought with a large enough effect; inconclusive means small, poorly fitted or top-dose-only effect, or another doubt; inactive means no such curve, though single readings can be large; an effect the other way counts as inactive or inconclusive.
What was measured:
[1] = Quantitative High-Throughput drug screen in 47 multiple myeloma cell lines against the NCATS MIPE library collection: JIM3_ECACC cell viability assay (AID 1918963; further: nearly all actives have a fitted effect of over 35% in size)
How it was run: (§1)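 Approved and investigational drugs from MIPE 4.0 were added by pin tool to 500 cells per well. After 48 hours at 37C, ATP-based CellTiter-Glo luminescence indicated remaining viability.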

[2] = Quantitative High-Throughput drug screen in 47 multiple myeloma cell lines against the NCATS MIPE library collection: INA6_PLB cell viability assay (AID 1918965; further: nearly all actives have a fitted effect of over 55% in size)
How it was run: (§2)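 Inhibition of cell viability is measured here. Each line was plated at 500 cells per well, treated with MIPE 4.0 drugs, kept 48 hours at 37C, then assayed for ATP content by CellTiter-Glo luminescence.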

[3] = Quantitative High-Throughput drug screen in 47 multiple myeloma cell lines against the NCATS MIPE library collection: H1112_PLB cell viability assay (AID 1918967; further: nearly all actives have a fitted effect of over 30% in size)
How it was run: (§3)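 CellTiter-Glo ATP luminescence gave viability after 48 h compound treatment at 37C of 500 multiple myeloma cells per well. Normalisation used DMSO-only wells as 100% and media-only wells as 0% viability; primary qHTS of approved and investigational drugs.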

[4] = Quantitative High-Throughput drug screen in 47 multiple myeloma cell lines against the NCATS MIPE library collection: Karpas25_ECACC cell viability assay (AID 1918968; further: nearly all actives have a fitted effect of over 35% in size)
How it was run: as §3

[5] = Quantitative High-Throughput drug screen in 47 multiple myeloma cell lines against the NCATS MIPE library collection: KMS20_JCRB cell viability assay (AID 1918973); further: nearly all actives have a fitted effect of over 45% in size
How it was run: as §3

[6] = Quantitative High-Throughput drug screen in 47 multiple myeloma cell lines against the NCATS MIPE library collection: KMS21BM_JCRB cell viability assay (AID 1918974); details: ATP luminescence, 48 h; viability: at 45.8 µM (top of the series) unless noted
How it was run: as §3

[7] = Quantitative High-Throughput drug screen in 47 multiple myeloma cell lines against the NCATS MIPE library collection: NCIH929_DSMZ cell viability assay (AID 1918978); further: nearly all actives have a fitted effect of over 35% in size
How it was run: (§4)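 ATP-based luminescence (CellTiter-Glo, 5 min RT incubation) quantified surviving cells following two days' treatment with MIPE 4.0 agents at 37 °C, 5% CO2.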

[8] = Quantitative High-Throughput drug screen in 47 multiple myeloma cell lines against the NCATS MIPE library collection: OCIMY1_PLB cell viability assay (AID 1918979); further: nearly all actives have a fitted effect of over 35% in size
How it was run: as §4

[9] = Quantitative High-Throughput drug screen in 47 multiple myeloma cell lines against the NCATS MIPE library collection: MM1S_ATCC cell viability assay (AID 1918980); further: nearly all actives have a fitted effect of over 45% in size
How it was run: as §4

[10] = Quantitative High-Throughput drug screen in 47 multiple myeloma cell lines against the NCATS MIPE library collection: MM1R_ATCC cell viability assay (AID 1918981); further: nearly all actives have a fitted effect of over 35% in size
How it was run: as §4

[11] = Quantitative High-Throughput drug screen in 47 multiple myeloma cell lines against the NCATS MIPE library collection: LP1_DSMZ cell viability assay (AID 1918982); further: nearly all actives have a fitted effect of over 35% in size
How it was run: as §4

[12] = Quantitative High-Throughput drug screen in 47 multiple myeloma cell lines against the NCATS MIPE library collection: JIM1_ECACC cell viability assay (AID 1918964)
How it was run: as §3

[13] = Quantitative High-Throughput drug screen in 47 multiple myeloma cell lines against the NCATS MIPE library collection: JJN3_DSMZ cell viability assay (AID 1918966; further: nearly all actives have a fitted effect of over 50% in size)
How it was run: as §3

[14] = Quantitative High-Throughput drug screen in 47 multiple myeloma cell lines against the NCATS MIPE library collection: KMS27_JCRB cell viability assay (AID 1918970); further: nearly all actives have a fitted effect of over 30% in size
How it was run: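 Viability inhibition screen, 48 h compound exposure, luminescent ATP read-out.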

[15] = Quantitative High-Throughput drug screen in 47 multiple myeloma cell lines against the NCATS MIPE library collection: KMS12BM_JCRB cell viability assay (AID 1918971); further: nearly all actives have a fitted effect of over 35% in size
How it was run: as §1

[16] = Quantitative High-Throughput drug screen in 47 multiple myeloma cell lines against the NCATS MIPE library collection: KMS12PE_JCRB cell viability assay (AID 1918972); further: nearly all actives have a fitted effect of over 30% in size
How it was run: as §2

[17] = Quantitative High-Throughput drug screen in 47 multiple myeloma cell lines against the NCATS MIPE library collection: KMS26_JCRB cell viability assay (AID 1918975); further: nearly all actives have a fitted effect of over 45% in size
How it was run: as §1

[18] = Quantitative High-Throughput drug screen in 47 multiple myeloma cell lines against the NCATS MIPE library collection: MMM1_PLB cell viability assay (AID 1918976); further: nearly all actives have a fitted effect of over 35% in size
How it was run: as §4

[19] = Quantitative High-Throughput drug screen in 47 multiple myeloma cell lines against the NCATS MIPE library collection: MOLP8_DSMZ cell viability assay (AID 1918977); further: nearly all actives have a fitted effect of over 45% in size
How it was run: as §4
Potency means the concentration at half of the fitted maximal effect.

| SMILES | Potency [1] | Potency [2] | Potency [3] | Potency [4] | Potency [5] | Potency [6] | Potency [7] | Potency [8] | Potency [9] | Potency [10] | Potency [11] | Potency [12] | Potency [13] | Potency [14] | Potency [15] | Potency [16] | Potency [17] | Potency [18] | Potency [19] |
| --- | --- | --- | --- | --- | --- | --- | --- | --- | --- | --- | --- | --- | --- | --- | --- | --- | --- | --- | --- |
| CC(C)(C)c1cc(C(C)(C)C)c(NC(=O)c2c[nH]c3ccccc3c2=O)cc1O | inactive | inactive | inactive | inactive | inactive | inactive | inactive | inactive | inactive | inactive | inactive |  |  |  |  |  |  |  |  |
| CC1(C)CC(=O)c2c(C(F)(F)F)nn(-c3ccc(C(N)=O)c(NC4CCC(OC(=O)CN)CC4)c3)c2C1 (centres undefined) | 0.148 µM (active) |  |  | 0.187 µM (active) | 0.148 µM (active) |  | 0.148 µM (active) | 0.469 µM (active) | 0.209 µM (active) | 0.209 µM (active) |  | 0.132 µM (active) | 0.132 µM (active) | 0.0743 µM (active) | 0.187 µM (active) | 0.132 µM (active) | 0.187 µM (active) | 0.418 µM (active) | 0.148 µM (active) |
| CC[C@H](CO)Nc1nc(NCc2ccccc2)c2ncn(C(C)C)c2n1 | 26.4 µM (active) |  | 18.7 µM (active) | 20.9 µM (active) |  | 4.18 µM (active) |  |  |  | 26.4 µM (active) | 26.4 µM (active) | 6.62 µM (active) | 18.7 µM (active) |  |  |  | 33.2 µM (active) |  |  |
| COC(=O)C[C@](O)(CCCC(C)(C)O)C(=O)O[C@@H]1C(OC)=C[C@]23CCCN2CCc2cc4c(cc2[C@H]13)OCO4 | inactive |  | inactive |  |  |  | inactive | inactive | inactive |  |  | inactive |  | inactive |  |  |  |  | inactive |
| CC(C)(C)NC(=O)[C@H]1CN(Cc2cccnc2)CCN1C[C@@H](O)C[C@@H](Cc1ccccc1)C(=O)N[C@H]1c2ccccc2C[C@H]1O | 5.26 µM (active) |  |  | 4.18 µM (active) |  |  |  |  |  | 26.4 µM (active) |  | inactive |  |  |  |  | 20.9 µM (active) |  |  |
| Nc1ccc(C(=O)c2cc3c(ccc4ccccc43)[nH]2)cc1 | 2.64 µM (active) | 2.64 µM (active) |  | 3.72 µM (active) |  |  | 18.7 µM (active) |  |  |  | 5.26 µM (active) |  |  |  |  |  | 16.6 µM (active) | 6.62 µM (active) |  |
| c1ccc2c(CCNc3ccc(Nc4ccncc4)cc3)c[nH]c2c1 | 16.6 µM (active) | 23.5 µM (active) |  | 20.9 µM (active) | 10.5 µM (active) |  | 20.9 µM (active) | inactive | 2.96 µM (active) | 3.32 µM (active) |  |  | 20.9 µM (active) | 4.18 µM (active) | 13.2 µM (active) | 5.26 µM (active) |  | 13.2 µM (active) |  |
| Nc1cccc(-c2cc3c(Oc4cccc(O)c4)ncnc3[nH]2)c1 | 16.6 µM (active) | 8.33 µM (active) |  | 18.7 µM (active) | 18.7 µM (active) |  | 23.5 µM (active) | inactive | 3.32 µM (active) |  |  |  |  |  | 20.9 µM (active) | inactive |  |  |  |
| O=c1[nH]c(=O)n(C2CCCO2)cc1F (centres undefined) | inactive |  | inactive | inactive |  | inactive | inactive | inactive |  | inactive | inactive | inactive |  | inactive | 19.1 µM (active) | inactive | inactive |  |  |
| Cc1nc2ccc(CN(C)c3ccc(C(=O)N[C@@H](CCC(=O)O)C(=O)O)s3)cc2c(=O)[nH]1 | 0.0935 µM (active) | 0.0418 µM (active) | inactive | inactive |  |  |  | inactive | 20.9 µM (active) |  | inactive |  |  | 0.264 µM (active) |  | 0.0662 µM (active) | 9.35 µM (active) |  |  |
| Nc1nccc(Oc2ccc(NC(=O)c3c[nH]cc(-c4ccc(F)cc4)c3=O)cc2F)c1Cl | 26.4 µM (active) | 18.7 µM (active) |  | 16.6 µM (active) |  |  | 20.9 µM (active) |  | 1.18 µM (active) | 2.35 µM (active) | 18.7 µM (active) |  | 20.9 µM (active) |  | 16.6 µM (active) | inactive | 33.2 µM (active) | 23.5 µM (active) | 20.9 µM (active) |
| C[C@@H]1CN(CC(=O)Nc2ccc3c(c2)Cc2cccc(-c4cc(=O)cc(N5CCOCC5)o4)c2S3)C[C@H](C)O1 | 13.2 µM (active) | 11.8 µM (active) |  | 4.18 µM (active) |  |  | 5.9 µM (active) |  | 18.7 µM (active) | 16.6 µM (active) |  |  | 13.2 µM (active) | 18.7 µM (active) | 20.9 µM (active) |  | 20.9 µM (active) |  |  |
| Cn1c(CNc2ccc(C(=N)N)cc2)nc2cc(C(=O)N(CCC(=O)O)c3ccccn3)ccc21 | inactive |  | inactive |  |  |  |  |  | 14.4 µM (active) | inactive |  | inactive |  | inactive | inactive | inactive | inactive |  | inactive |
| Cc1cc(N2CCOCC2)cc2[nH]c(-c3c(NC[C@@H](O)c4cccc(Cl)c4)cc[nH]c3=O)nc12 | 0.132 µM (active) | 0.296 µM (active) | 0.166 µM (active) | 0.0833 µM (active) | 0.0935 µM (active) |  | 0.0526 µM (active) | 0.296 µM (active) | 0.187 µM (active) | 0.187 µM (active) |  |  | 1.48 µM (active) | 0.332 µM (active) | 16.6 µM (active) | 7.43 µM (active) | 0.526 µM (active) | 0.166 µM (active) | 11.8 µM (active) |
| CC(C)Nc1cc(C(F)(F)F)cc2nc(NC(=O)c3cccnc3)nn12 | inactive |  | inactive | inactive |  |  | inactive | inactive |  | inactive | inactive | inactive |  | inactive |  |  |  |  | inactive |
